# Screening results: PubChem, The Scripps Research Institute Molecular Screening Center
# Hits are enriched below; roughly 2.6% of the tested compounds scored in any of these assays.
# IEC-6 tox: kills IEC-6 intestinal cells in KLF5 counter-screen | IEC-6 cytotoxicity, luminescence viability | inhibition, % at 5 µM | 0.78% of 290,000 active | AID 1825; in the data active = inhibition above about 22%;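 also: 0% = plate median of test compound wells and 100% = cytotoxic reference compound wells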
# GPR7 antagonist: human neuropeptides B/W receptor 1 antagonism; P48145; GPR7-expressing cells, fluorescence antagonist assay; inhibition, % at 4.4 µM; 1.1% of 290,000 active; AID 1861; in the data active = inhibition above about 16%, passing the limit was not always enough;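 also: cells stimulated with the agonist NPW; 0% = agonist with vehicle and 100% = vehicle without agonist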
# Target sequence (P48145 whole entry, looked up): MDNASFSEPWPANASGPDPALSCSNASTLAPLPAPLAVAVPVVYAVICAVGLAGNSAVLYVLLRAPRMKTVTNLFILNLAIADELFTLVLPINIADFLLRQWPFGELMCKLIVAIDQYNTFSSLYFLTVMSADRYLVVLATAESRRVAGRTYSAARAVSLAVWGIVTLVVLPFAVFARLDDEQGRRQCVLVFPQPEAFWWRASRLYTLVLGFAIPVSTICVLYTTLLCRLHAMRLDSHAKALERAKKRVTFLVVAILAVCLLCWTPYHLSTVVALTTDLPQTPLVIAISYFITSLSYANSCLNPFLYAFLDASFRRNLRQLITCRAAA
# Ba/F3 V617F tox: loss of viability in JAK2V617F-driven Ba/F3 cells | inhibition, % at 5.6 µM | Ba/F3 EpoR-JAK2V617F viability, ATP luminescence | 1.1% of 220,000 active;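 active = inhibition above the campaign mean plus 3 SD over all tested compounds, cut at about 24% in these data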;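 also: cytokine-independent growth of Ba/F3 cells driven by EpoR plus mutant JAK2; 0% = DMSO-treated cells and 100% = JAK inhibitor I control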
# BaF3 parental: parental Ba/F3 viability inhibition as JAK2V617F counter-screen | 1.1% of 220,000 active | inhibition, % at 5.6 µM | CellTiter-Glo ATP luminescence;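 active = inhibition above a per-campaign cutoff, the mean inhibition of all tested compounds plus 3 SD, cut at about 27% in these data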;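 also: 0% = DMSO wells and 100% = JAK Inhibitor I control wells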
# FID counter: counter-screen for HCV NS3 helicase inhibitors: DNA intercalator displacement | DNA fluorescent intercalator displacement, fluorescence | inhibition, % at 7.9 µM | 0.17% of 290,000 active; in the data active = inhibition above about 37%;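 also: 0% = vehicle and 100% = reference compound; higher means more ethidium bromide displaced from hairpin DNA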
# KLF5 inhibitor: suppresses KLF5 promoter-driven expression; DLD-1 KLF5 promoter-luciferase reporter, luminescence; inhibition, % at 5 µM; 0.23% of 290,000 active;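 active = inhibition above a per-plate limit of that plate's mean compound inhibition plus 3 SD, cut at about 60% in these data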;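 also: 0% = DMSO wells and 100% = LY294002 at 200 µM; higher means less KLF5 promoter-driven luciferase light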
# * marks the source's active call; other numbers are inactive results; . = no result given.
SMILES,IEC-6 tox,GPR7 antagonist,Ba/F3 V617F tox,BaF3 parental,FID counter,KLF5 inhibitor
Cc1ccnc(NC(=O)COc2ccc(Cl)cc2)n1,2,19*,0,-6,0,-70
CCn1c(SCC(=O)c2ccc(Cl)cc2)nnc1-c1cccs1,-5,10,-2,6,-18,-25
COc1ccc(C(=O)Nc2ccc(Cl)c(S(=O)(=O)Nc3ccccc3OC)c2)cc1,2,14,-2,4,5,6
CSc1c(-c2ccccn2)c(N)nn1C(=O)C1CC1,-3,7,0,2,-6,-19
Cc1cccc(OCc2nnc(SCc3nc4ccccc4c(=O)[nH]3)o2)c1,4,-8,1,3,-6,-8
CC(C)c1ccc(NC(=O)N2CCc3ccccc3C2)cc1,2,41*,-4,2,-17,-90
CC(=O)Nc1ccc(S(=O)(=O)N(Cc2ccccc2)C(C)C)cc1,-4,10,32*,50*,-14,15
O=C1C=CC(O)(c2cc(=O)c3c(O)cc(O)cc3o2)C=C1,1,3,44*,47*,-3,37
N#Cc1c(NC(=O)c2cccnc2)sc2c1CCC2,19,-2,41*,42*,-6,24
CC(NC(=O)CSc1nc2ccccc2c(=O)n1CCCO)c1ccccc1 (configuration not stated),0,-4,-2,1,-21,-16
NNC(=O)c1sccc1OCc1ccc(F)cc1,-6,-5,-6,3,-9,-4
CCOC(=O)c1cn(CC)c2c(ccc3ccccc32)c1=O,-3,-4,.,.,-13,-30
CCOC(=O)C1CCN(C(=O)c2ccc(Cl)c(S(=O)(=O)N3CCCC3)c2)CC1,-4,-16,.,.,-43,-17
O=C(Nc1ccccc1C(=O)N1CCCC1)c1ncoc1-c1cccc(Cl)c1,5,-3,.,.,-39,-27
COC(=O)C1=NN(c2ccc(C)cc2)C2(S1)SC(C(C)=O)=C(C)N2c1ccccc1 (configuration not stated),6,9,-1,3,1,-22
Cc1ccc(Oc2ncccc2N)c2c1CCC2,0,19*,-4,5,4,2
COc1ccc(N(C)S(=O)(=O)c2cccc(C(=O)NCc3ccc4c(c3)OCO4)c2)cc1,-14,-2,2,4,-19,-2
COc1ccc(Cl)cc1NC(=O)CNc1ccccc1N1CCOCC1,-8,-4,-1,6,1,-23
CC(C)(C)c1ccc(-c2nnc(SCC(=O)NC3CCS(=O)(=O)C3)n2N)cc1 (configuration not stated),2,-9,-3,2,-7,-33
C=CCNc1nc(-c2c(C)nc3ncccn23)cs1,1,-16,.,.,-5,-33
O=c1[nH]c2ccc(S(=O)(=O)N3CCN(c4ccccc4F)CC3)cc2s1,-3,5,1,8,-1,-6
Cc1cc(S(=O)(=O)N(Cc2ccccc2Cl)c2ccc3c(c2)CCC3)ccc1-n1cnnn1,-4,-8,-3,4,-3,-1
Cc1cc(C(=O)CSc2nc3ccccc3c(=O)n2C)c(C)n1CC1CCCO1 (configuration not stated),9,11,59*,69*,-5,19
CCC(C)NC(=S)Nc1ccc2nc(N3CCN(CC)CC3)cc(C)c2c1 (configuration not stated),11,-1,-2,3,30,-15
O=C(c1ccc2c(c1)c(=O)oc1ccccc12)N1CCCCC1,-8,11,1,0,0,-27
SMILES,IEC-6 tox,GPR7 antagonist,Ba/F3 V617F tox,BaF3 parental,FID counter,KLF5 inhibitor
CN1C(=O)/C(=C/c2ccc(C(=O)Nc3ccc(O)cc3C(=O)O)cc2)SC1=S,-3,0,.,.,39*,-16
COc1ccc(NC(=O)Nc2ccc3oc(C)nc3c2)cc1,3,8,2,14,0,-126
CC(=O)c1cc2c(cc1NC(=O)c1ccco1)OCCO2,3,-5,5,7,-1,-3
CC(=O)NS(=O)(=O)c1ccc(NC(=O)c2cc(-c3ccc(C)c(C)c3)nc3ccccc23)cc1,1,-2,0,3,-31,-9
CCCCCCC(=O)c1c(C)[nH]c(C(=O)OCC)c1C,8,7,0,41*,-11,-38
COc1cccc2sc(Nc3nnc(-c4ccccc4Cl)o3)nc12,3,3,82*,85*,-2,-19
COc1ccc(C2C(C#N)=C(N)Oc3c2ccc2cccnc32)cc1OC (configuration not stated),17,10,78*,76*,-30,53
CCOc1cc(/C=C2\C(=O)ON=C2c2ccccc2)cc(Br)c1O,-4,7,.,.,-10,-38
Cc1ccc(S(=O)(=O)Cc2cc(F)c([N+](=O)[O-])cc2[N+](=O)[O-])cc1,3,30*,.,.,-3,0
COc1ccc(-c2nnc(SCc3nc4ccccc4c(=O)[nH]3)o2)cc1,2,-4,0,53*,1,-11
CC(=O)Nc1ccc(S(=O)(=O)N2CCN(S(=O)(=O)N3CCCCCC3)CC2)cc1,0,19*,-2,0,-6,-12
CCOC(=O)c1cc2c(ccn2-c2ccc(F)cc2)n1CC(=O)NC(C)(C)C,9,-3,5,90*,-14,11
CCOCCCNC(=O)/C=C1\Sc2ccccc2N(Cc2ccccc2F)C1=O,-4,19*,-2,-1,-31,-12
CSC1=NC(C(Cl)(Cl)Cl)N=C(c2ccc(C)cc2)N1 (configuration not stated),58*,5,83*,64*,-1,53
CN1CCC(=NNC(=O)COc2ccc(Cl)cc2)CC1,-5,-3,1,2,-6,11
C#CCOCCOCCOCCNc1nc(N2CCN(C(=O)[C@H](CCCCN)n3cc([C@@H](N)C(C)CC)nn3)CC2)nc(N2CCN(C(=O)[C@H](CCCCN)n3cc([C@@H](N)CC(C)C)nn3)CC2)n1 (some centres not stated),-4,-10,-3,-3,62*,-18
CCCCCc1ccc(OCCCC[n+]2cccc(C)c2)c(CCCCC)c1,21,34*,102*,95*,41*,26
Cc1cc2oc(=O)c(CC(=O)NCCCN(C)C)c(C)c2c2occ(C(C)(C)C)c12,5,14,.,.,37*,-69
CCOC(=O)CCc1c(C(=O)OCC)[nH]c(CC)c1C(=O)OCc1ccccc1,0,-9,3,1,-24,-20
Cc1cccc2c(=O)cc(C)n(CC(=O)N3CCCCC3)c12,4,-15,-2,1,2,-7
Cc1ccc(S(=O)(=O)N2CCN(c3nc(C)nc4sc(C)c(C)c34)CC2)cc1,-2,14*,-5,4,3,-18
